According to PubChem BioAssay (NCI):
Compounds without any hit were thinned out: in the full panel of roughly 79,000, 15% have a hit. Calls of active or inactive are those of the source. Cut-off read from the data, not from the text of the source: active = growth inhibition above about 70%; inactive = the rest.

Experiments:
[1] = NCI Yeast Anticancer Drug Screen. Data for the rad50 strain (AID 155);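 note: 0% = growth of vehicle-only cultures of the same strain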; conditions: S. cerevisiae rad50 strain growth inhibition, hits give high values
Summary of the method: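 A DNA repair-deficient yeast mutant serves as the test organism; compound-induced growth inhibition is calculated against vehicle-treated cells.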

[2] = NCI Yeast Anticancer Drug Screen. Data for the mec2-1 strain (AID 157); conditions: S. cerevisiae mec2-1 strain, hits give high values
Summary of the method: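 Compounds were applied to mec2-1 yeast cells. Their growth was then compared with that of vehicle-treated cultures to give growth inhibition.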

[3] = NCI Yeast Anticancer Drug Screen. Data for the sgs1 mgt1 strain (AID 161);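 note: 0% = growth of cultures given vehicle only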; conditions: S. cerevisiae sgs1 mgt1 strain, hits give high values
Summary of the method: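 Growth of a repair-deficient yeast mutant was monitored after compound treatment and expressed as inhibition relative to vehicle-treated cultures.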

[4] = NCI Yeast Anticancer Drug Screen. Data for the cln2 rad14 strain (AID 165);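 note: 0% = growth equal to vehicle treated cultures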; conditions: S. cerevisiae cln2 rad14 strain, hits give high values
Summary of the method: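 Strain: cln2 rad14 yeast, altered in cell cycle control and DNA damage repair. Read-out: growth inhibition vs vehicle.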

[5] = NCI Yeast Anticancer Drug Screen. Data for the bub3 strain (AID 167); conditions: S. cerevisiae bub3 mutant strain, hits give high values
Summary of the method: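 Inhibition values come from growth of compound-treated mutant yeast normalised to vehicle-treated controls.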

[6] = NCI Yeast Anticancer Drug Screen. Data for the mlh1 rad18 strain (AID 175); conditions: S. cerevisiae mlh1 rad18 strain growth inhibition, hits give high values
Summary of the method: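 A repair-deficient yeast strain is exposed to test compound, and growth is scored relative to vehicle-treated controls.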

[7] = at 5.0 µM (retest, dose inferred, filed as 0.5)
[8] = at 50.0 µM (retest, dose inferred, filed as 5.0)

Measured: growth inhibition

O=[N+]([O-])c1cc(I)c(O)c(/C=N/NS(=O)(=O)c2ccc(Cl)cc2)c1
inactive: [1]; [7] -3% | [1]; [8] 11% | [2]; [7] -8% | [2]; [8] 1% | [3]; [7] -1% | [3]; [8] 17% | [4]; [7] -9% | [4]; [8] -1% | [4]; at 50.0 µM 62.2% | [5]; [7] -6% | [5]; [8] -1% | [6]; [7] -2% | [6]; [8] 4%
active: [1]; at 50.0 µM 88.5% | [2]; at 50.0 µM 75.1% | [3]; at 50.0 µM 77.7% | [5]; at 50.0 µM 72% | [6]; at 50.0 µM 91.8%

Nc1ccc(SSc2ccc(N)cc2)cc1
inactive: [1]; [7] -2% | [2]; [7] -3% | [2]; at 50.0 µM 61.5% | [3]; [7] 2% | [3]; at 50.0 µM 57.6% | [4]; [7] -7% | [5]; [7] 0% | [6]; [7] -1%
active: [1]; [8] 97% | [1]; at 50.0 µM 93% | [2]; [8] 98% | [3]; [8] 97% | [4]; [8] 72% | [4]; at 50.0 µM 94.1% | [5]; [8] 98% | [5]; at 50.0 µM 95.3% | [6]; [8] 98% | [6]; at 50.0 µM 96.4%

CNC(=O)c1ccc(OC)cc1C1(O)c2ccccc2CCc2ccccc21
active: [3]; [8] 78% | [3]; at 50.0 µM 80.5% | [5]; [8] 87% | [6]; [8] 76%
inactive: [1]; [7] 40% | [1]; [8] 64% | [1]; at 50.0 µM 58.6% | [2]; [7] 34% | [2]; [8] 49% | [2]; at 50.0 µM 45% | [3]; [7] 36% | [4]; [7] 27% | [4]; [8] 49% | [4]; at 50.0 µM 46.4% | [5]; [7] 37% | [5]; at 50.0 µM 58.8% | [6]; [7] 46% | [6]; at 50.0 µM 58.8%

O=c1[nH]ccc(CNC23CC4CC(CC(C4)C2)C3)c1O
inactive: [1]; [7] 5% | [1]; [8] 11% | [1]; at 50.0 µM 49.9% | [2]; [7] 10% | [2]; [8] 33% | [2]; at 50.0 µM 21.4% | [3]; [7] 18% | [3]; [8] 67% | [3]; at 50.0 µM 61.9% | [4]; [7] 10% | [4]; [8] 11% | [4]; at 50.0 µM 39.9% | [5]; [7] 7% | [5]; [8] 49% | [5]; at 50.0 µM 36.4% | [6]; [7] 6% | [6]; [8] 38%
active: [6]; at 50.0 µM 81.5%
